Screening results from PubChem BioAssay.
Giardia FBPA inh-1 – qHTS Assay for Inhibitors of Fructose-1,6-bisphosphate Aldolase from Giardia Lamblia. purified Giardia FBPA. AID 2451, 2010. 290,000 tested, 0.71% active. Potency, µM (top dose mostly 59.6 µM), actives largely listed as inhibitors; also: nearly all actives have a fitted effect of over 55% in size
Target sequence (A8B2U2 whole entry, looked up): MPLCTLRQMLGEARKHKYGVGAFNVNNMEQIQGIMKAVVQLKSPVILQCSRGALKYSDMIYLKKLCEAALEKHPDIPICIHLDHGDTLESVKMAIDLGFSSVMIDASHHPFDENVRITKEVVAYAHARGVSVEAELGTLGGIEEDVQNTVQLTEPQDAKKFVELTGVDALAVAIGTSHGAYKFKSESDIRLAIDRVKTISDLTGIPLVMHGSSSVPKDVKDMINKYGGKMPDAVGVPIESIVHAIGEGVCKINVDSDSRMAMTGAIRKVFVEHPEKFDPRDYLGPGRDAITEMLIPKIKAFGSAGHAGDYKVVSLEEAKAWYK
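Giardia FBPA (40 nM reagent) was preincubated 10 min at RT with compound (up to 57.5 uM final), then substrate plus GAPDH/TPI/NAD/arsenate coupling system with diaphorase/resazurin was added; resorufin fluorescence (525/598 nm) was read after 20 min.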
RE007 growth inh – qHTS Assay for Inhibitors of the HIV-1 protein Vpr | S. pombe RE007 Vpr strain, BacTiter-Glo ATP luminescence, 24 h | Potency, µM (doses to about 92.2 µM), most hits filed as inhibitors | 360,000 tested, 0.21% active; active = well fitted falling curve with a large enough effect; inconclusive = small, poorly fitted or top-dose-only effect; inactive = no such curve, though single readings can be large or run the other way; also: nearly all actives have a fitted effect of over 50% in size
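Fission yeast strain RE007, carrying one chromosomally integrated HIV-1 vpr copy, was seeded at OD 0.01 in PMG+AL medium with 23 nL pinned compound. After 24 h at 30 °C and 99% humidity, viability was read by BacTiter-Glo luminescence.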
LmPK inh – qHTS Assay for Inhibitors of Leishmania Mexicana Pyruvate Kinase (LmPK) | Potency, µM (top dose mostly 57.5 µM), actives largely listed as inhibitors | AID 1721, 2009 | purified LmPK, Kinase-Glo ATP luminescence, 1 h | 290,000 tested, 0.37% active
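Purified LmPK (0.1 nM) converted ADP (0.1 mM) to ATP with PEP (0.5 mM) in imidazole buffer pH 7.2 with KCl and MgCl2, 1 h at room temperature. ATP was read by Kinase-Glo luminescence; data normalized to uninhibited and no-enzyme controls.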
Tb PYK inh – qHTS of Trypanosoma Brucei Inhibitors. AID 624173, 2012. TbPYK enzyme, Kinase-Glo Plus ATP luminescence, 45 min. Potency, µM (titrated, usually from 76.8 µM), most hits filed as inhibitors. 410,000 tested, 0.12% active. pyruvate kinase (Trypanosoma brucei), Q57TT1; also: nearly all actives have a fitted effect of over 50% in size
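Luminescent Kinase-Glo Plus end-point after 45 min room-temperature reaction of T. brucei pyruvate kinase started with 130 uM ADP (final). Buffer TEA 50 mM pH 7.2 with KCl, MgCl2, BSA, Tween-20; titration-based qHTS with fitted concentration-effect curves.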
Giardia growth – qHTS Assay for Inhibitors of Fructose-1,6-bisphosphate Aldolase from Giardia Lamblia: Giardia lamblia growth inhibition | shares compounds with Giardia FBPA inh-1 | Giardia lamblia trophozoite growth inhibition | Potency, µM (series often up to 57.5 µM), most hits filed as inhibitors | 1,500 tested, 5% active;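 also: trophozoites exposed to compound for 48 h at 37 °C; nearly all actives have a fitted effect of over 70% in size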
Mammal cell tox – qHTS Assay for Inhibitors of Fructose-1,6-bisphosphate Aldolase from Giardia Lamblia: Mammalian cellular toxicity. 1,500 tested, 4% active. Potency, µM (titrated, usually from 57.5 µM), most hits filed as inhibitors. AID 2786, 2010. shares compounds with Giardia FBPA inh-1. mammalian cell viability counter-screen, qHTS;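 also: Chinese hamster ovary cells used as mammalian cytotoxicity surrogate; viability measured as cellular ATP by luminescence; compound exposure lasted 48 h before reading; nearly all actives have a fitted effect of over 60% in size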
Giardia FBPA inh-2 – qHTS Assay for Inhibitors of Fructose-1,6-bisphosphate Aldolase from Giardia Lamblia: Primary screen confirmation. 1,500 tested, 5% active. shares compounds with Giardia FBPA inh-1. Potency, µM (highest dose often 57.5 µM), hits mostly inhibitors. purified Giardia aldolase enzyme activity, qHTS; also: nearly all actives have a fitted effect of over 45% in size
Rabbit FBPA inh – qHTS Assay for Inhibitors of Fructose-1,6-bisphosphate Aldolase from Giardia Lamblia: Rabbit FBPA Selectivity; shares compounds with Giardia FBPA inh-1; Rabbit muscle FBPA enzyme inhibition, selectivity counter-screen; Potency, µM (doses to about 57.5 µM), most hits filed as inhibitors; 1,500 tested, 4% active; also: nearly all actives have a fitted effect of over 60% in size
GAPDH counter – qHTS Assay for Inhibitors of Fructose-1,6-bisphosphate Aldolase from Giardia Lamblia: Coupling assay counterscreen confirmation. AID 2795, 2010. 1,500 tested, 6% active. GAPDH coupling enzyme counterscreen, biochemical, qHTS. Potency, µM (titrated, usually from 57.5 µM), usual class: inhibitors. shares compounds with Giardia FBPA inh-1; also: nearly all actives have a fitted effect of over 55% in size
Large screens that a line does not name were inactive (follow-up assays come after a bar, where shown); ! = not active in a repeat; [ ] = dose if it differs, or a comment. In the library only some 0.95% were active in any assay of this set; here they are far more common. Unless noted, calls follow the shape of the dose curve; as a rule, active = well fitted curve in the direction sought with a large enough effect; inconclusive = small, poorly fitted or top-dose-only effect, or another doubt; inactive = no such curve, though single readings can be large; an effect the other way counts as inactive or inconclusive.

CCOc1cc(/C=N/Nc2nnc(C)n2N)ccc1OC(C)=O	Giardia FBPA inh-1 15.8µM | Giardia growth inactive | Mammal cell tox inactive | Giardia FBPA inh-2 5.8µM | Rabbit FBPA inh 5.8µM | GAPDH counter 6.51µM
CCCC(=O)OC/C(O)=C(\C#N)c1nc2ccccc2[nH]1	Giardia FBPA inh-1 inconclusive
C(=N\Nc1ccc2nncn2n1)/c1ccccn1	Giardia FBPA inh-1 14.1µM | Giardia growth inactive | Mammal cell tox inconclusive | Giardia FBPA inh-2 inactive | Rabbit FBPA inh inactive | GAPDH counter inactive
CCc1nnc(N/N=C/c2c(Cl)cccc2Cl)n1N	Giardia FBPA inh-1 inconclusive
S=C1NCCOCCNC(=S)NCCOCCOCCOCCN1	Giardia FBPA inh-1 4.5µM | Giardia growth inactive | Mammal cell tox inactive | Giardia FBPA inh-2 inactive | Rabbit FBPA inh inactive | GAPDH counter inactive
CN(CC(=O)Nc1ccccc1Br)C(=O)CCc1nc2ccccc2c(=O)[nH]1	none (no result: Giardia FBPA inh-1, LmPK inh)
O=c1c(CO)cc(CO)cc(CO)c1O	Giardia FBPA inh-1 inconclusive | Giardia growth inactive | Mammal cell tox inactive | Giardia FBPA inh-2 inactive | Rabbit FBPA inh inactive | GAPDH counter inactive
CS(=O)(=O)c1ccc([C@@H](O)[C@@H](COC(=O)CN)NC(=O)C(Cl)Cl)cc1	none (no result: Giardia FBPA inh-1, RE007 growth inh, LmPK inh)
O=C(NCSc1ccccc1)c1ccccc1	none (no result: Giardia FBPA inh-1, LmPK inh)
CCCCC/C=C\C/C=C\C/C=C\CCCCC(=O)NC(C)C(=O)O (stereo unspecified)	none (no result: RE007 growth inh, LmPK inh, Tb PYK inh)
CCCn1c2ccccc2c2cnn(CC(=O)Nc3ccc(C)cc3Br)c(=O)c21	none (no result: Giardia FBPA inh-1, RE007 growth inh, LmPK inh)
Cc1nnc(SCc2cc(=O)n3cccc(C)c3n2)s1	none (no result: Giardia FBPA inh-1, RE007 growth inh, LmPK inh)
O=c1oc2ccccc2c(O)c1Cc1cc(Cl)c2cccnc2c1O	Giardia FBPA inh-1 10µM | Giardia growth inconclusive | Mammal cell tox inactive | Giardia FBPA inh-2 inactive | Rabbit FBPA inh inactive | GAPDH counter inactive
NC(c1ccccc1)c1cccnc1 (stereo unspecified)	Giardia FBPA inh-1 10µM | Giardia growth inactive | Mammal cell tox inactive | Giardia FBPA inh-2 inactive | Rabbit FBPA inh inactive | GAPDH counter inactive
O=C1CC(c2ccc(O)c(O)c2)Oc2cc(O)cc(O)c21 (stereo unspecified)	none
C/C(=N\Nc1ccc2nncn2n1)c1ccccn1	Giardia FBPA inh-1 7.92µM | Giardia growth inconclusive | Mammal cell tox inconclusive | Giardia FBPA inh-2 inactive | Rabbit FBPA inh inactive | GAPDH counter inconclusive
CO/N=C/C(C#N)c1ncc(C(F)(F)F)cc1Cl (stereo unspecified)	Giardia FBPA inh-1 19.9µM | Giardia growth inconclusive | Mammal cell tox inactive | Giardia FBPA inh-2 inactive | Rabbit FBPA inh inactive | GAPDH counter inactive
O=[N+]([O-])c1cc(C(F)(F)F)cc([N+](=O)[O-])c1Sc1n[nH]c(C(F)(F)F)n1	Giardia FBPA inh-1 17.7µM, Tb PYK inh inconclusive | Giardia growth inconclusive | Mammal cell tox inactive | Giardia FBPA inh-2 inactive | Rabbit FBPA inh inactive | GAPDH counter inactive
CCN1C(=O)[C@H]2[C@H]3[C@H](O)[C@H](O)C/C(=N/OCC(C)C)[C@H]3CC[C@@H]2C1=O	none (no result: RE007 growth inh, LmPK inh, Tb PYK inh)
